Broadly, the inhibition is the change of the read-out against control, counted positive when it falls.

Hit rate of the full screen: of about 230,000 compounds, about 1,500 (0.65%) were called active.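 Rule for the calls: active = pattern-corrected inhibition of lipid staining of at least 50% with the nuclear-stain viability signal not falling by more than 50%; inactive = the rest, inconclusive results apart.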 The list comes from a sample in which actives are over-represented; it also holds similar structures and randomly drawn compounds.

A short description of the experiment: inhibitors of triacylglycerol accumulation, primary screen, cell-based, uHTS, fluorescence, H9c2 (AID 651582).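 For inhibition: 0% = DMSO wells and 100% = triacsin C control wells.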 The note with it: H9c2 cells, Nile Red lipid (TAG) fluorescence, at 12.5 µM, cells loaded with 200 µM oleic acid; DAPI nuclei signal change (viability), lower = more cytotoxic: measured here: DAPI nuclei count viability; inhibition: stronger effect = higher value.
With `COc1ccc(C(=O)N2CCCCC2c2cc(C(=O)Nc3ccc(F)c(Cl)c3)no2)cc1` (stereo not given), the DAPI nuclei signal change (viability), lower = more cytotoxic is -1.17% and the inhibition was 2.9% (inactive).
On to `O=C(NCCN1CCOCC1)c1ccc2c(c1)ncn2C1CCCC1`, for which the DAPI nuclei signal change (viability), lower = more cytotoxic worked out at 1.89% and the inhibition is -0.366% (inactive).
The matching figures for `CCOC(=O)Cc1ncccc1C(=O)Nc1ccc(OC(F)(F)F)cc1`: -10.3% and -0.736% (inactive).
The like results for `CCCCCC(=O)Nc1ccc2oc(-c3ccncc3)nc2c1` were, in that order, -5.68% and 4.08% (inactive).
For `c1ccc2cc3c(NCCN4CCOCC4)ccnc3cc2c1`, the DAPI nuclei signal change (viability), lower = more cytotoxic is 65.1% and the inhibition was 70.1% (active).
The matching figures for `CCOC(=O)C1(C)CCCN(C(=O)c2cccc(Cl)c2)C1` (stereo not given): 4.05% and -18.8% (inactive).
The like results for `CC1=C(C(=O)N(C)C)CC(CC(=O)NCCc2ccccn2)C(=O)N1CCC1=CCCCC1` (stereo not given) were, in that order, -8.79% and -1.46% (inactive).
For the molecule `Clc1ccc(N/N=C/c2cccs2)nn1`, the DAPI nuclei signal change (viability), lower = more cytotoxic was 3.1% and the inhibition is -6.69% (inactive).
The matching figures for `O=C(Nc1ccc(-c2csc(Nc3cccc(C(F)(F)F)c3)n2)cc1)c1cccc(C(F)(F)F)c1`: -19.5% and 51.9% (active).
As to `COc1ccc(C(O)c2nc(-c3ccc(OC)nc3)cs2)cc1` (stereo not given), the DAPI nuclei signal change (viability), lower = more cytotoxic is 4.55% and the inhibition was -44.6% (inactive).
For `COc1ccc2c(c1)O/C(=C\c1ccccc1O)C2=O`, the DAPI nuclei signal change (viability), lower = more cytotoxic was 4.81% and the inhibition was -5.85% (inactive).
The like results for `O=C(OCCN1C(=O)c2ccccc2C1=O)[C@@H]1CC(O)CN1S(=O)(=O)c1ccccc1[N+](=O)[O-]` (stereo not given in full) were, in that order, -0.22% and -9.02% (inactive).
For the molecule `CC(=O)c1cccc(-c2cnc3c(NC=O)cc(-c4ccc(N(C)C)cc4)cn23)c1`, the DAPI nuclei signal change (viability), lower = more cytotoxic was -34.1% and the inhibition was 25.5% (inactive).
The like results for `COc1cccc(NC(=O)CN(C)C(=O)c2ccccc2CCc2ccccc2)c1` were, in that order, -2.81% and 1.2% (inactive).
The matching figures for `COc1ccc(S(=O)(=O)N2CCN(CC(=O)NCC3(N4CCOCC4)CCCCC3)CC2)cc1`: -5.18% and -1.89% (inactive).
The matching figures for `C=CCC[C@H](Cc1ccc(F)cc1)C(=O)OC[C@@H](Cc1c[nH]c2ccccc12)NC(=O)[C@H](CC=C)CC(=O)N[C@H](CO)Cc1ccccc1`: 1.3% and 20.3% (inactive).
`CN(C)C(=O)c1cccc(-c2cnc3c(NC=O)cc(-c4ccc(F)cc4)cn23)c1`: the DAPI nuclei signal change (viability), lower = more cytotoxic is -3.97% and the inhibition is 30.4% (inactive).
The matching figures for `Cc1cccc(NC(=O)c2ccc([N+](=O)[O-])o2)c1`: -57.9% and 80.8% (inactive).
The like results for `CCN(c1ccccc1)S(=O)(=O)c1ccc(C(=O)Nc2ccccc2OC)cc1` were, in that order, 2.43% and 4.73% (inactive).
The like results for `Nc1ccccc1Sc1ccc(C(F)(F)F)cc1[N+](=O)[O-]` were, in that order, 8.68% and -15.4% (inactive).
In the case of `CC1(C(=O)NCc2ccco2)Cc2c(-c3ccc4c(c3)OCO4)ccnc2O1` (stereo not given), the DAPI nuclei signal change (viability), lower = more cytotoxic was -35.6% and the inhibition is 52.2% (active).
In the case of `O=C(O)c1ccc([N+](=O)[O-])cc1Sc1ccsc1`, the DAPI nuclei signal change (viability), lower = more cytotoxic was -1.85% and the inhibition was -10.5% (inactive).
The like results for `COc1ccccc1-n1c(=S)[nH]c2c(sc(=S)n2-c2ccc(C)cc2C)c1=O` were, in that order, -48.2% and 65.4% (active).
The matching figures for `CN(CCc1ccccc1)C(=O)c1cccc(NC(=O)Cc2ccc([N+](=O)[O-])cc2)c1`: -3.23% and -35% (inactive).
The like results for `O=C(Nc1ccc(Br)cn1)c1ccc([N+](=O)[O-])o1` were, in that order, -72.2% and 83.9% (inactive).
Regarding `CC1CCN(C(=S)c2cccc([N+](=O)[O-])c2)CC1`, the DAPI nuclei signal change (viability), lower = more cytotoxic is 4.33% and the inhibition was -2.26% (inactive).
Take `CCN1C(=O)/C(=C\N2CCOCC2)SC1=S`: the DAPI nuclei signal change (viability), lower = more cytotoxic turned out to be 1.56% and the inhibition is 1.92% (inactive).
The matching figures for `COc1cccc(NC(=O)C2(C)CCN2Cc2ccccc2Cl)c1` (stereo not given): 10.6% and -19.4% (inactive).
As for `CC(=O)NC(c1ccccc1)c1nc(-c2cccc(C(C)C)c2)cs1` (stereo not given), the DAPI nuclei signal change (viability), lower = more cytotoxic was -1.3% and the inhibition was 8.58% (inactive).
The like results for `O=C(CSc1nc2ccc(Nc3nc(N4CCOCC4)nc(N4CCOCC4)n3)cc2s1)NCc1ccco1` were, in that order, -0.911% and 54.6% (active).
As to `Cc1cccc(N2CCN(c3ccc(NC(=O)/C=C\C(=O)O)cc3)CC2)c1`, the DAPI nuclei signal change (viability), lower = more cytotoxic amounted to 1.52% and the inhibition is 7.15% (inactive).
The like results for `COc1ccc2sc(-c3ccc(S(C)(=O)=O)cc3)c(C#Cc3cncn3C)c2c1` were, in that order, 54.1% and 93.5% (active).
The like results for `C(=N\N1CCN(c2ccccn2)CC1)/C1=C(N2CCOCC2)C(=C/c2ccccc2)/CC1` were, in that order, 12.6% and 8.28% (inactive).
The like results for `O=c1cc(N2CCN(Cc3ccccc3)CC2)c(-c2ccccc2)n[nH]1` were, in that order, -7.21% and 20.7% (inactive).
In the case of `O=S(=O)(Cc1cc(Sc2ccccc2)nc(-c2ccccc2)n1)c1ccccc1`, the DAPI nuclei signal change (viability), lower = more cytotoxic was -1.14% and the inhibition was 12.7% (inactive).
The like results for `Oc1cccc2cc(-c3ccncc3)cnc12` were, in that order, -33.8% and 56.3% (active).
The like results for `COc1ccc(OCCNC(=O)c2cc(C3CC3)nc3c2cnn3C(C)C)cc1` were, in that order, -4.88% and -39.8% (inactive).
The matching figures for `NNC(=O)c1nnn(-c2nonc2N)c1CN1CCCC1`: -4.78% and -6.85% (inactive).
Turning to `CC(C)C(=O)N1CCC2(CC1)Oc1ccc(F)cc1C(=O)C21CC(c2ccccc2)=NO1` (stereo not given), the DAPI nuclei signal change (viability), lower = more cytotoxic amounted to -26.9% and the inhibition is 60% (active).
For the molecule `O=[N+]([O-])c1ccc(C=NN=Cc2ccc([N+](=O)[O-])cc2)cc1`, the DAPI nuclei signal change (viability), lower = more cytotoxic worked out at -4.6% and the inhibition was 6.59% (inactive).

Values taken from PubChem BioAssay AID651582 (Sanford-Burnham Center for Chemical Genomics, 2012).
